Measured values as given in PubChem BioAssay AID1276 (Columbia University Molecular Screening Center, 2008).
Hit rate of the full screen: of about 190,000 compounds, about 2,000 (1.1%) were called active.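 The calls were made as follows: active = activation above a set limit, based on mean plus 3 SD of controls (cut at about 140% in these data); inconclusive = one replicate above the limit, the other below; inactive = the rest.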 The full list was thinned out, with actives kept by preference.

assay: APP 5'UTR reporter signal increase – luciferase, SH-SY5Y cells, primary screen (AID 1276); conditions: SH-SY5Y APP 5'UTR luciferase reporter, luminescence; at 2 µM; hits give high values; zero percent = DMSO vehicle wells

SMILES	activation
C/C(=N/NC(=S)Nc1ccccc1)c1ccc2c(c1)OCO2	11.9% (inactive)
O=C1CCCc2c1nc(-c1cccc(Cl)c1)n2O	-94.3% (inactive)
COc1ccc(C(=O)CSc2nnc(-c3ccco3)o2)cc1	22.7% (inactive)
CN1CCN(/N=C2/C(=O)Nc3ccc([N+](=O)[O-])cc32)CC1	13.5% (inactive)
COc1ccc2nc(Nc3nc(-c4ccncc4)cs3)sc2c1	65.1% (inactive)
COc1cccc(/C=C/c2ccc3ccccc3n2)c1OC(C)=O	131% (inactive)
O=c1c2c(nc3nc[nH]n13)CCC2	3.94% (inactive)
O=C(CCC1CCCN(C(=O)Cc2ccc(F)cc2)C1)N1CCN(c2ccccn2)CC1 (configuration not stated)	10.5% (inactive)
CCC1(C(=O)c2ccccc2)C(c2cccc([N+](=O)[O-])c2)C1(C(=O)OC)C(=O)OC (configuration not stated)	-17.3% (inactive)
COc1ccc(C(=O)NC2CCN(C(=S)Nc3ccccc3)CC2)cc1	-16.7% (inactive)
CCCOc1ccc(C(=O)NCCc2ccccc2)cc1	156% (active)
Cc1nc(SCC(=O)Nc2cc(C)on2)c2c3c(sc2n1)CCCC3	-10.6% (inactive)
COc1ccc(C2=Nc3cc(C)ccc3OC2)cc1	151% (active)
O=c1cc(CSc2ccc(Cl)cc2)nc(N2CCOCC2)[nH]1	6.36% (inactive)
O=C(NCCc1ccccc1)c1ccc(OCCOc2ccccc2)cc1	4.18% (inactive)
COc1c(C=O)c(CCN(C)C(=O)c2ccc(F)cc2)cc2c1OCO2	0.6% (inactive)
O=C(NNC(=S)NCc1ccco1)C(c1ccccc1)c1ccccc1	19.5% (inactive)
Cc1cc(O)c(NC(=O)c2ccc(C)c([N+](=O)[O-])c2)cc1C	142% (active)
CCn1c(SCc2cc(=O)n3ccsc3n2)nc2ccccc21	-4.54% (inactive)
COc1ccc(-c2nn3c(-c4ccccc4)nnc3s2)cc1OC	12.1% (inactive)
CCOc1ccc(-c2nnc(-c3ccco3)o2)cc1	147% (active)
O=C(Nc1ccc(NC(=O)c2cccs2)cn1)c1ccco1	148% (active)
O=C(O)CCS(=O)(=O)c1ccc(-c2ccccc2)cc1	-3.35% (inactive)
COc1ccc2oc(-c3cccc(NC(=O)CSc4ccc(Cl)cc4)c3)nc2c1	48.5% (inactive)
COc1ccc(Br)cc1C(=O)NC(=S)Nc1cc(-c2nc3ccccc3[nH]2)ccc1C	21.4% (inactive)
CN1CCCC(OC(=O)COc2ccc(Br)cc2)C1 (configuration not stated)	3.06% (inactive)

SMILES	activation
NC(=O)N1CCc2ccccc21	-5.27% (inactive)
Cc1ccnc(N2CCCC(C(=O)Nc3cc(F)ccc3C)C2)n1 (configuration not stated)	30.3% (inactive)
COc1cccc(CN(C)CC(=O)NCc2ccccc2Cl)c1OC	7.69% (inactive)
Cc1ccc(NS(=O)(=O)c2cccs2)cc1S(=O)(=O)N1CCCCCC1	13.7% (inactive)
Cc1ccc(-c2nc3ccccc3[nH]2)cc1N	201% (active)
Cc1ccc(NC(=O)CCC(=O)N/N=C/c2ccco2)c(C)c1	8.01% (inactive)
O=C(Nc1cccn(Cc2ccccc2Cl)c1=O)NC1CCCCC1	19.9% (inactive)
CCCCCC(=O)Nc1ccc2oc(-c3ccncc3)nc2c1	7.49% (inactive)
CC(NC(=O)COC(=O)c1cc(=O)[nH]c2ccccc12)c1ccccc1 (configuration not stated)	-4.94% (inactive)
C/C(CC(=O)Nc1ccc(Cl)cc1)=N\NC(=O)C(=O)NCCO	6.46% (inactive)
Clc1ccc2nc(CSc3ccccc3)cn2c1	216% (active)
CCn1c(SCC(=O)Nc2ccc(C)cc2)nc2nc3c(cc2c1=O)CCCC3	17.6% (inactive)
O=C(Nc1nc2ccc(S(=O)(=O)N3CCCC3)cc2s1)C1CCCO1 (configuration not stated)	2.99% (inactive)
CC(=O)NC(CC(=O)O)c1ccc(F)cc1 (configuration not stated)	5.81% (inactive)
Cc1cc(Br)ccc1NC(=O)C1CCCO1 (configuration not stated)	-29.7% (inactive)
Cn1cnnc1SCC(=O)Nc1ccc(N2CCOCC2)cc1	5.51% (inactive)
COc1ccccc1NC(=O)C1=C(C)NC(=O)NC1c1ccc(C)s1 (configuration not stated)	12.8% (inactive)
O=C1CC(c2ccccc2)=NN1c1ccc([N+](=O)[O-])cc1	-12.9% (inactive)
O=c1c2c(nc3cc(-c4cccc(Cl)c4)[nH]n13)CCCC2	158% (active)
O=C(/C=C/c1ccc(N2CCOCC2)cc1)c1ccccc1	140% (active)
Cc1ccc(C(=O)Nc2cccc3ncccc23)cc1[N+](=O)[O-]	-2.5% (inactive)
C/C(=N\Nc1nc(Nc2ccccc2)nc(N2CCOCC2)n1)c1cccs1	-7.91% (inactive)
COc1ccc(-c2csc(Cc3nc(O)cs3)n2)cc1	157% (active)
O=C(CSc1nc2ccccc2[nH]1)c1cccs1	162% (active)
CC1=CC=CC2=N/C(=N\S(=O)(=O)c3ccc(F)cc3F)c3ccccc3CN12	27% (inactive)
COC(=O)c1nc2ccccc2s1	-8.64% (inactive)
